Active and inactive are the calls of the source. Rule for the calls: active = hit-call score of the fitted dose curve at least 0.9, where 1 is the maximum; inactive = score below 0.9.
What was measured:
[1] = ATG_CRE_CIS: Attagene CIS-FACTORIAL HepG2 Assay for human cAMP Responsive Element (CRE) binding protein 3 (AID 2282926); settings: HepG2 CRE cis-reporter, Attagene multiplexed mRNA; actives raise or lower the signal
Summary of the method: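 Induced reporter mRNA from a CRE cis element, measured in HepG2 among many multiplexed units at 24 h. Detection used RT-PCR plus capillary electrophoresis of fluorescent fragments; DMSO served as negative control.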

[2] = target: CCAAT/enhancer-binding protein beta (Homo sapiens) (UniProt P17676); test: ATG_C_EBP_CIS: Attagene CIS-FACTORIAL HepG2 Assay for human CCAAT/Enhancer Binding Protein (C/EBP) beta (AID 2282927); settings: HepG2 Attagene cis-factorial transcription factor reporter; actives raise or lower the signal
Sequence of CCAAT/enhancer-binding protein beta (Homo sapiens) (P17676 whole entry, looked up): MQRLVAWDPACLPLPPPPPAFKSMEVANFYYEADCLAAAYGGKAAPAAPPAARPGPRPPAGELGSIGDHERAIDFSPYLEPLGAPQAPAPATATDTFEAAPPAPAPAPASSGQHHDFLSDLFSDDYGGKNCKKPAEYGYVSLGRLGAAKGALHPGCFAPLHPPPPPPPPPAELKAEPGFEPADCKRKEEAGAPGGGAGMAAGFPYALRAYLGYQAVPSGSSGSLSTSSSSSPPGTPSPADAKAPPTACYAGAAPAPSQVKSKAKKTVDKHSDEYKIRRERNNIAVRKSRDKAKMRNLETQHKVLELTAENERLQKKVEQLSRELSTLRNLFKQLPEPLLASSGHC
Summary of the method: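 Changes in reporter mRNA, rather than exogenous chimeric receptor activity, reflect native C/EBP signalling in transfected HepG2 cells dosed for 24 h; transcripts are detected by RT-PCR and capillary electrophoresis.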

[3] = ATG_CMV_CIS: Attagene CIS-FACTORIAL HepG2 Assay for human CMV (Internal Marker) (AID 2282928); settings: HepG2 CMV promoter reporter, transcription factor profiling; actives raise or lower the signal;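 note: endpoint acts as a background internal control marker rather than a target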
Summary of the method: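 Readout: fluorescent reporter cDNA fragments separated by capillary electrophoresis after RT-PCR and HpaI cut. Cells: HepG2 carrying transfected cis-promoter reporter constructs, dosed 24 h. Endpoint serves as background internal-marker control, fit bidirectionally versus DMSO.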

[4] = ATG_DR4_LXR_CIS: Attagene CIS-FACTORIAL HepG2 Assay for human Liver X Receptor (LXR), DR4 submotif (AID 2282929); settings: HepG2 Attagene DR4 cis-reporter, mRNA transcription; actives raise or lower the signal
Summary of the method: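 Cells were transfected with multiple reporter transcription units, exposed to chemicals for 24 hours, then lysed for RNA. Reporter mRNA induction was measured by RT-PCR with capillary electrophoresis detection and fitted in both directions relative to DMSO.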

[5] = target: Aryl hydrocarbon receptor (Homo sapiens) (UniProt P35869); test: ATG_Ahr_CIS: Attagene CIS-FACTORIAL HepG2 Assay for human Aryl Hydrocarbon Receptor (Ahr) (AID 2282930); settings: HepG2 AhR cis-factorial reporter transcription; actives raise or lower the signal
Sequence of Aryl hydrocarbon receptor (Homo sapiens) (P35869 whole entry, looked up): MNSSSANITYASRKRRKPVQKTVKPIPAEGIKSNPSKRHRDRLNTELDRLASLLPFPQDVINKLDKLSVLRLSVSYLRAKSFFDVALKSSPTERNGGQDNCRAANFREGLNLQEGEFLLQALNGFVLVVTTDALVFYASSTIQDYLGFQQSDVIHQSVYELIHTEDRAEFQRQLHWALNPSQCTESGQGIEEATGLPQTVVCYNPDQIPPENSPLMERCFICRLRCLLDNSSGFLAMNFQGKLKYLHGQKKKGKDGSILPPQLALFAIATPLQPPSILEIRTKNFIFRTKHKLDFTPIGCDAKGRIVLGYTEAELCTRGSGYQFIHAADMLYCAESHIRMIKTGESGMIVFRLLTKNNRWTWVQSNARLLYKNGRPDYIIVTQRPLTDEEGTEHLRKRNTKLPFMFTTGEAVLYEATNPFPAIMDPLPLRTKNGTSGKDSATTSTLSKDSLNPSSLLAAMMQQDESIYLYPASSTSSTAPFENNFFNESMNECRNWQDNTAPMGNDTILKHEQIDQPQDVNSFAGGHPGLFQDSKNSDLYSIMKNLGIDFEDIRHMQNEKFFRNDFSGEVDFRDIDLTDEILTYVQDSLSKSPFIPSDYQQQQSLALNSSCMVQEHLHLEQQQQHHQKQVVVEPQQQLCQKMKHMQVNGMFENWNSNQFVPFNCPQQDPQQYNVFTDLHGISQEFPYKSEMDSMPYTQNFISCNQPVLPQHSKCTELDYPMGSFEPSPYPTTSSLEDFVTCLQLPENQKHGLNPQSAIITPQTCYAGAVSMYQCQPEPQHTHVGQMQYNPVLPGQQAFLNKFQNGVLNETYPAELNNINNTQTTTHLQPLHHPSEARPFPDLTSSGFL
Summary of the method: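 HepG2, transient MRTU (cis) transfection, 24 h exposure. RNA → cDNA → PCR → 6-FAM primer extension → HpaI 2 h 37 C → CE. Fit: bidirectional, DMSO baseline.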

[6] = ATG_AP_1_CIS: Attagene CIS-FACTORIAL HepG2 Assay for human Activator Protein 1 (AP-1) (AID 2282931); settings: HepG2 Attagene cis-factorial AP-1 reporter mRNA; actives raise or lower the signal
Summary of the method: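 Endogenous transcription-factor activity in human HepG2 liver cells is read through a cis-promoter reporter transcript, sampled 24 h after dosing. Detection uses RT-PCR with capillary electrophoresis; values come from bidirectional fitting relative to DMSO.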

[7] = ATG_AP_2_CIS: Attagene CIS-FACTORIAL HepG2 Assay for human Activator Protein 2 (AP-2) (AID 2282932); settings: HepG2 AP-2 cis-reporter, Attagene transcription factor profiling; actives raise or lower the signal
Summary of the method: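 Transiently transfected HepG2 cells are exposed to chemical for 24 h. Reporter transcripts are then measured as fluorescence following RT-PCR and capillary separation, and gain- or loss-of-signal is fitted relative to DMSO.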

[8] = ATG_BRE_CIS: Attagene CIS-FACTORIAL HepG2 Assay for human Bone Morphogenetic Protein (BMP) Response Element (BRE) (AID 2282933); settings: HepG2 BMP response element reporter, Attagene transcription factor profiling; actives raise or lower the signal
Summary of the method: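 A HepG2 multiplex reporter system measured inducible reporter mRNA 24 h post-dosing. Detection: RT-PCR, 6-FAM primer extension, HpaI digestion, capillary electrophoresis. Activity fitted bidirectionally relative to DMSO.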

[9] = target: Transcription factor E2F1 (Homo sapiens) (UniProt Q01094); test: ATG_E2F_CIS: Attagene CIS-FACTORIAL HepG2 Assay for human E2F Transcription Factor 1 (AID 2282935); settings: HepG2 Attagene cis-reporter, E2F reporter RNA transcripts; actives raise or lower the signal
Sequence of Transcription factor E2F1 (Homo sapiens) (Q01094 whole entry, looked up): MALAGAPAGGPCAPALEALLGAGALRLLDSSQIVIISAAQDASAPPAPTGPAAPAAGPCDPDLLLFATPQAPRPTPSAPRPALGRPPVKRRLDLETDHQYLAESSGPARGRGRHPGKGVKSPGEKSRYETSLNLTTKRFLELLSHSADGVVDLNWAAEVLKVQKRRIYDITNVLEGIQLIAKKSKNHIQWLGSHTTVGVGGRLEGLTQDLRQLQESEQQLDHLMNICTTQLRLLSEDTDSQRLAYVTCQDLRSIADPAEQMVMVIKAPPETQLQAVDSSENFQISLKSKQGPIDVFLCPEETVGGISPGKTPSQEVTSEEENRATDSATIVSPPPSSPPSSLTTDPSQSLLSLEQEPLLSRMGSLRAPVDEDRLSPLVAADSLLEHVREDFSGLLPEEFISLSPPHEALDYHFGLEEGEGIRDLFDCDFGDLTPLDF
Summary of the method: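 Fluorescent RT-PCR products, digested with HpaI for 2 h at 37 C, are separated by capillary electrophoresis. Source RNA comes from transfected HepG2 cultures treated for 24 h.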

[10] = ATG_E_Box_CIS: Attagene CIS-FACTORIAL HepG2 Assay for human Enhancer Box (E-box) (AID 2282936); settings: HepG2 E-box cis-reporter transcription, actives raise or lower the signal
Summary of the method: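 Fluorescent reporter fragments separated by capillary electrophoresis gave the signal; mRNA came from HepG2 cells transfected with cis-element reporters and treated 24 h. Curves fitted bidirectionally relative to DMSO controls.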

[11] = ATG_M_61_CIS: Attagene CIS-FACTORIAL HepG2 Assay for M61 Transcription Factor (Internal Marker) (AID 2282937); settings: HepG2 Attagene CIS-FACTORIAL M61 internal marker reporter; actives raise or lower the signal
Summary of the method: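 Cells were transfected with reporter units under cis-regulatory promoters, treated with chemicals for 24 h, then lysed for RNA. Reporter transcripts were quantified by RT-PCR and capillary electrophoresis, and activity was fitted bidirectionally against DMSO.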

[12] = ATG_EGR_CIS: Attagene CIS-FACTORIAL HepG2 Assay for human Early Growth Response 1 (EGR1) (AID 2282938); settings: HepG2 Attagene CIS-FACTORIAL EGR reporter mRNA; actives raise or lower the signal
Summary of the method: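 Endogenous TF activity in HepG2 liver cells was gauged through cis-promoter reporter constructs transiently transfected. After 24 h dosing, reporter mRNA was quantified by RT-PCR and capillary electrophoresis, and curves fitted in both directions versus DMSO.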

[13] = ATG_M_19_CIS: Attagene CIS-FACTORIAL HepG2 Assay for M19 Transcription Factor (Internal Marker) (AID 2282939); settings: HepG2 Attagene CIS-FACTORIAL M19 internal marker reporter; actives raise or lower the signal
Summary of the method: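 Chemical-treated HepG2 (24 h) with MRTU constructs; reporter transcripts detected by fluorescent RT-PCR fragment analysis on capillary electrophoresis. Internal background marker, DMSO as baseline.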

[14] = ATG_ERE_CIS: Attagene CIS-FACTORIAL HepG2 Assay for Estrogen Response Element (ERE) (AID 2282940); settings: HepG2 ERE cis-reporter, Attagene RNA transcript; actives raise or lower the signal
Summary of the method: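 Human liver cells (HepG2) bearing transiently transfected, promoter-regulated reporter units were exposed 24 h. Reporter mRNA induction was detected by capillary electrophoresis of labelled RT-PCR products and fitted bidirectionally to DMSO.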

[15] = ATG_Ets_CIS: Attagene CIS-FACTORIAL HepG2 Assay for human Erythroblast Transformation Specific (ETS) (AID 2282941); settings: HepG2 ETS cis-reporter transcription, actives raise or lower the signal
Summary of the method: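 RT-PCR/capillary electrophoresis fluorescence read-out of reporter mRNA; HepG2 transient multi-reporter transfection; 24 h compound exposure; gain or loss of signal fitted bidirectionally relative to DMSO.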

[16] = target: Hepatocyte nuclear factor 3-beta (Homo sapiens) (UniProt Q9Y261); test: ATG_FoxA2_CIS: Attagene CIS-FACTORIAL HepG2 Assay for human Forkhead box A2 (FOXA2) (AID 2282942); settings: HepG2 cis-reporter transcription factor activity, 24 h; actives raise or lower the signal
Sequence of Hepatocyte nuclear factor 3-beta (Homo sapiens) (Q9Y261 whole entry, looked up): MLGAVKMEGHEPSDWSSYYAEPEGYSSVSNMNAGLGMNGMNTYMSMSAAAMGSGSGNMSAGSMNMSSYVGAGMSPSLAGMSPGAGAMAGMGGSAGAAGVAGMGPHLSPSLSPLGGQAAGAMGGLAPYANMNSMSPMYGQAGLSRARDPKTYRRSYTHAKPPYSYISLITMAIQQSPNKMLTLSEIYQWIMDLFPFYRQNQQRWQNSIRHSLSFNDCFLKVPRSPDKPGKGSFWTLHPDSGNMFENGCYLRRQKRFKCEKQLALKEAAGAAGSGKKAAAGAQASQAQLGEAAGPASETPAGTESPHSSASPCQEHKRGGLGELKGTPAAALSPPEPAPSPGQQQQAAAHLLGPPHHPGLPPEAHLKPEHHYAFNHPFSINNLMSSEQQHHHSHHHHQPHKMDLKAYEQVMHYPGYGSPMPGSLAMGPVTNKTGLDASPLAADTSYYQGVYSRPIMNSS
Summary of the method: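 Endogenous transcription factor activity was read in HepG2 cells carrying transiently transfected cis-promoter reporter units. After 24 h dosing, reporter mRNA was quantified by RT-PCR and capillary electrophoresis, and values fitted bidirectionally versus DMSO.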

[17] = ATG_FoxO_CIS: Attagene CIS-FACTORIAL HepG2 Assay for human Forkhead box O (FoxO) (AID 2282943); settings: HepG2 Attagene cis-reporter, FoxO element, mRNA; actives raise or lower the signal
Summary of the method: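 Human hepatoma HepG2 cells carry transiently introduced reporter transcription units controlled by cis promoter elements. Chemical treatment lasted 24 h, and mRNA signal was compared with DMSO.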

[18] = ATG_GATA_CIS: Attagene CIS-FACTORIAL HepG2 Assay for human GATA Binding Protein (AID 2282944); settings: HepG2 GATA cis-element reporter, Attagene multiplex mRNA; actives raise or lower the signal
Summary of the method: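 Transfected cis-reporter HepG2 cells were treated with chemicals for 24 hours. Total RNA was then converted to cDNA, amplified with reporter-specific primers and analysed by fluorescent capillary electrophoresis, using DMSO-treated wells as baseline.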

[19] = ATG_GLI_CIS: Attagene CIS-FACTORIAL HepG2 Assay for human Zinc Finger Protein GLI1 (AID 2282945); settings: HepG2, Attagene cis-factorial reporter mRNA, GLI element; actives raise or lower the signal
Summary of the method: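 Bidirectional curve fits relative to DMSO, using reporter mRNA levels from RT-PCR plus capillary electrophoresis. Cells were HepG2 transiently carrying cis-regulated reporter constructs, harvested 24 h after dosing.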

[20] = target: Retinoic acid receptor alpha (Homo sapiens) (UniProt P10276); test: ATG_DR5_RAR_CIS: Attagene CIS-FACTORIAL HepG2 Assay for human Retinoic Acid Receptor Alpha (RARE), DR5 submotif (AID 2282934); settings: HepG2 Attagene cis-factorial RARE DR5 reporter, mRNA; actives raise or lower the signal
Sequence of Retinoic acid receptor alpha (Homo sapiens) (P10276 whole entry, looked up): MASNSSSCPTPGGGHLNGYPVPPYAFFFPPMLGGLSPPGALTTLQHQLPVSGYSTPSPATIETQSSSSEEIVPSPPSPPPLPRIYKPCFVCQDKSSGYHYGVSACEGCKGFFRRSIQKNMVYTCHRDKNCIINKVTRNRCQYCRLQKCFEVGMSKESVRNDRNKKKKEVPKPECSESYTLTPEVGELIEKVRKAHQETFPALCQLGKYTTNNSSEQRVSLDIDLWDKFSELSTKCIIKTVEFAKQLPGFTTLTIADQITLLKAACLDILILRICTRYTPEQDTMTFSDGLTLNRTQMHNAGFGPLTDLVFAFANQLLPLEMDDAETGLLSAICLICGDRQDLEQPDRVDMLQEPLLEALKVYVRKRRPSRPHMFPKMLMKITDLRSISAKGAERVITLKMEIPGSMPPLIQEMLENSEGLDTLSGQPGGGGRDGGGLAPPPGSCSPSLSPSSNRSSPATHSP
Summary of the method: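 HepG2, transient cis-reporter transfection, 24 h exposure. mRNA readout: RT-PCR, FAM label, HpaI cut, capillary electrophoresis. DMSO baseline, gain/loss fitting.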

Measured: outcome

[Cl][Nd]([Cl])[Cl]
not listed: [20]
inactive: all other assays above

O=C(O)c1cc(Cl)cc([N+](=O)[O-])c1Cl
not listed: [5]
inactive: all other assays above

C=C(C)CCO
not listed: [7]
inactive: all other assays above

CO[Si](CCC1CCC2OC2C1)(OC)OC (stereo unspecified)
not listed: [7]
inactive: all other assays above

Clc1nc2ccccc2s1
not listed: [8] | [10]
inactive: all other assays above

CCO[Si](C)(OCC)OCC
not listed: [8] | [10]
inactive: all other assays above

CC(=O)Nc1nnc(S(N)(=O)=O)s1
not listed: [7]
inactive: all other assays above
